Experiment [1] addresses human Rho Associated Coiled-coil Containing Protein Kinase 1 (ROCK1), ROCK1 (gene 6093) (UniProt Q13464). Kind of experiment: NVS_ENZ_hROCK1: NovaScreen (NVS) Enzymatic Assay for human Rho Associated Coiled-coil Containing Protein Kinase 1 (ROCK1) (AID 2283214). In short, it runs like this: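 Cell-free recombinant human ROCK1 activity assay; fluorescent substrate and product separated by electrophoretic mobility shift, read 1 h after dosing. Screened in duplicate at 25 uM; loss of signal versus DMSO baseline scored as inhibition.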

In experiment [2] the target is human Protein Tyrosine Phosphatase Non-receptor Type 1 (PTPN1), PTPN1 (gene 5770) (UniProt P18031). The experiment can be described thus: NVS_ENZ_hPTPN1: NovaScreen (NVS) Enzymatic Assay for human Protein Tyrosine Phosphatase Non-receptor Type 1 (PTPN1) (AID 2283201). In short, it runs like this:
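Cell-free fluorogenic-substrate activity assay on recombinant enzyme, read 1.33 h after dosing by fluorescence and electrophoretic mobility shift; loss of signal vs DMSO baseline. Primary screen in duplicate at 25 uM, hits then run in concentration-response up to 50 uM.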

The target of experiment [3] is human Protein Tyrosine Phosphatase Non-receptor Type 6 (PTPN6), PTPN6 (gene 5777) (UniProt P29350). Kind of experiment: NVS_ENZ_hPTPN6: NovaScreen (NVS) Enzymatic Assay for human Protein Tyrosine Phosphatase Non-receptor Type 6 (PTPN6) (AID 2283210). In a few lines: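 Cell-free assay with recombinant PTPN6 expressed in SF9 cells, fluorescent substrate, product separated from substrate by electrophoretic mobility shift; read 1.33 hours after dosing. Primary screen in duplicate at 25 uM, actives retested in concentration series; DMSO baseline.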

Experiment [4] addresses rabbit Imidazoline 2 Central (I2C), CKB (gene 100009085) (UniProt P00567). Kind of experiment: NVS_ENZ_rabI2C: NovaScreen (NVS) Enzymatic Assay for rabbit Imidazoline 2 Central (I2C) (AID 2283228). In short, it runs like this: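 Rabbit brain membranes, cell-free; readout by filter-based scintillation counting 1.5 hours after dosing, loss of signal vs DMSO. Initial duplicate test at 25 uM, then concentration-response with 50 uM top concentration.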

Experiment [5] has as its target human Sirtuin 1 (SIRT1), SIRT1 (gene 23411) (UniProt Q96EB6). The experiment can be described thus: NVS_ENZ_hSIRT1: NovaScreen (NVS) Enzymatic Assay for human Sirtuin 1 (SIRT1) (AID 2283219). In a few lines:
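Cell-free recombinant SIRT1 with a fluorescent substrate; substrate and product separated by electrophoretic mobility shift and read by fluorescence intensity, 1 h after dosing. Primary screen at 25 uM in duplicate; hits re-run in concentration-response up to 50 uM, relative to DMSO.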

Experiment [6] has as its target Serine/threonine-protein phosphatase PP1-alpha catalytic subunit (Homo sapiens) (UniProt P62136). The experiment can be described thus: NVS_ENZ_hPPP1CA: NovaScreen (NVS) Enzymatic Assay for human Protein Phosphatase 1 Aatalytic subunit Alpha (PPP1CA) (AID 2283200). In short, it runs like this:
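Recombinant enzyme activity read by fluorescence with electrophoretic mobility shift separating substrate from product, 1.33 h after dosing; loss of signal vs DMSO baseline. Primary screen in duplicate at 25 uM; actives retested in concentration-response up to 50 uM.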

Experiment [7] addresses human Sirtuin 3 (SIRT3), SIRT3 (gene 23410) (UniProt Q9NTG7). Kind of experiment: NVS_ENZ_hSIRT3: NovaScreen (NVS) Enzymatic Assay for human Sirtuin 3 (SIRT3) (AID 2283222). In short, it runs like this: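 Cell-free enzyme assay with recombinant protein and fluorescent substrate, product separated by electrophoretic mobility shift; read 1 hour after dosing. Screened in duplicate at 25 uM, then singleton concentration-response up to 50 uM; loss of signal versus DMSO.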

For experiment [8], the target named is human SRC Proto-Oncogene, Non-receptor Tyrosine Kinase (SRC), SRC (gene 6714) (UniProt P12931). Kind of experiment: NVS_ENZ_hSRC: NovaScreen (NVS) Enzymatic Assay for human SRC Proto-Oncogene, Non-receptor Tyrosine Kinase (SRC) (AID 2283223). In short, it runs like this: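 Cell-free kinase activity assay with fluorescent substrate, product separated by electrophoretic mobility shift, read 1 h after dosing. Duplicate single point at 25 uM, then concentration-response up to 50 uM; loss of signal versus DMSO.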

For experiment [9], the target named is human Protein Phosphatase, Mg2+/Mn2+ Dependent 1A (PPM1A), PPM1A (gene 5494) (UniProt P35813). The experiment can be described thus: NVS_ENZ_hPPM1A: NovaScreen (NVS) Enzymatic Assay for human Protein Phosphatase, Mg2+/Mn2+ Dependent 1A (PPM1A) (AID 2283198). In a few lines: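 Cell-free recombinant PPM1A phosphatase assay with fluorescent substrate, read 1 h after dosing by electrophoretic mobility shift. Chemicals screened in duplicate at 25 uM, then in concentration-response up to 50 uM; loss of activity versus DMSO.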

In experiment [10] the target is Tyrosine-protein phosphatase non-receptor type 13 (Homo sapiens) (UniProt Q12923). Kind of experiment: NVS_ENZ_hPTPN13: NovaScreen (NVS) Enzymatic Assay for human Protein Tyrosine Phosphatase Non-receptor Type 13 (PTPN13) (AID 2283205). In a few lines:
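Cell-free assay of recombinant human PTPN13 with a fluorescent substrate, product separated by electrophoretic mobility shift and read 0.5 h after dosing. Primary screen at 25 uM in duplicate, then concentration-response up to 50 uM. Loss of signal fitted against DMSO.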

Experiment [11] addresses human Protein Tyrosine Phosphatase Receptor Type M (PTPRM), PTPRM (gene 5797) (UniProt P28827). The experiment can be described thus: NVS_ENZ_hPTPRM: NovaScreen (NVS) Enzymatic Assay for human Protein Tyrosine Phosphatase Receptor Type M (PTPRM) (AID 2283215). In short, it runs like this: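 Cell-free recombinant PTPRM with fluorogenic substrate; product separated from substrate by electrophoretic mobility shift and read by fluorescence, 1.33 h after dosing. Primary screen single concentration (25 uM) in duplicate; actives retested in concentration series; loss of signal versus DMSO.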

Experiment [12] has as its target human Phosphoinositide 3-kinase alpha (PI3Ka), PIK3CA (gene 5290) (UniProt P42336). The experiment can be described thus: NVS_ENZ_hPI3Ka: NovaScreen (NVS) Enzymatic Assay for human Phosphoinositide 3-kinase alpha (PI3Ka) (AID 2283196). In short, it runs like this:
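Recombinant human PI3Kα with fluorescent substrate, 1 h, product separated by electrophoretic mobility shift; 25 uM duplicate screen, hits (e.g., 30% inhibition) retested singly up to 50 uM; loss of signal vs DMSO.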

The target in experiment [13] is human Sirtuin 2 (SIRT2), SIRT2 (gene 22933) (UniProt Q8IXJ6). Kind of experiment: NVS_ENZ_hSIRT2: NovaScreen (NVS) Enzymatic Assay for human Sirtuin 2 (SIRT2) (AID 2283217). In short, it runs like this: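 Cell-free recombinant human SIRT2, fluorescent substrate with product separated by electrophoretic mobility shift, 1 hr. Screened in duplicate at 25 uM; hits rerun singly in concentration-response up to 50 uM, relative to DMSO.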
Chain of human Sirtuin 2 (SIRT2), SIRT2 (gene 22933) (Q8IXJ6 whole entry, looked up): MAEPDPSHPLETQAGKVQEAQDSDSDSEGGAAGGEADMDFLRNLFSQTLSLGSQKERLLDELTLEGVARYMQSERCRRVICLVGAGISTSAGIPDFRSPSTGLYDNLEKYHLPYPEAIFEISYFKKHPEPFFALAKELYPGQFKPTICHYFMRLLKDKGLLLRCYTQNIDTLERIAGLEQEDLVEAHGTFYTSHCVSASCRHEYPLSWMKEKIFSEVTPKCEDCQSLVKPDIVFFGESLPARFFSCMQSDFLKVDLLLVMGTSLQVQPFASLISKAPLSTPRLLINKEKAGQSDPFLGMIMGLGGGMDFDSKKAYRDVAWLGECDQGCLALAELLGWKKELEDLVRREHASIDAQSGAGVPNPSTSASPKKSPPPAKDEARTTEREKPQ

The target of experiment [14] is Tyrosine-protein phosphatase non-receptor type 14 (Homo sapiens) (UniProt Q15678). The experiment can be described thus: NVS_ENZ_hPTPN14: NovaScreen (NVS) Enzymatic Assay for human Protein Tyrosine Phosphatase Non-receptor Type 14 (PTPN14) (AID 2283206). In a few lines: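 Cell-free recombinant human PTPN14 with fluorescent substrate, read 0.5 h after dosing by fluorescence and electrophoretic mobility shift separating substrate from product. Primary screen at 25 uM in duplicate; hits run to 50 uM maximum; loss of signal versus DMSO.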

Experiment [15] deals with human Tropomyosin Receptor Kinase A (TRKA), NTRK1 (gene 4914) (UniProt P04629). The experiment can be described thus: NVS_ENZ_hTrkA: NovaScreen (NVS) Enzymatic Assay for human Tropomyosin Receptor Kinase A (TRKA) (AID 2283224). In a few lines:
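Recombinant human TrkA activity read after 1 h by fluorescence with electrophoretic mobility shift separating substrate and product. Primary screen in duplicate at 25 uM; actives were rerun in concentration-response up to 50 uM. Loss of signal versus DMSO.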

In experiment [16] the target is Tyrosine-protein phosphatase non-receptor type 11 (Homo sapiens) (UniProt Q06124). Kind of experiment: NVS_ENZ_hPTPN11: NovaScreen (NVS) Enzymatic Assay for human Protein Tyrosine Phosphatase Non-receptor Type 11 (PTPN11) (AID 2283202). In short, it runs like this:
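Recombinant human PTPN11 activity on a fluorescent substrate, with substrate/product separated by electrophoretic mobility shift; read 0.5 h after dosing, loss of signal vs DMSO. Duplicate 25 uM screen, then concentration-response up to 50 uM.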

Results on 22 compounds are retold here after PubChem BioAssay (EPA / NIEHS).

SMILES strings stand for the structures. Inconclusive results are not listed. The source made the active and inactive calls. The calls were made as follows: active = hit-call score of the fitted dose curve at least 0.9, where 1 is the maximum; inconclusive = response in the unintended direction; inactive = score below 0.9.

Chain of human Sirtuin 1 (SIRT1), SIRT1 (gene 23411) (Q96EB6 whole entry, looked up): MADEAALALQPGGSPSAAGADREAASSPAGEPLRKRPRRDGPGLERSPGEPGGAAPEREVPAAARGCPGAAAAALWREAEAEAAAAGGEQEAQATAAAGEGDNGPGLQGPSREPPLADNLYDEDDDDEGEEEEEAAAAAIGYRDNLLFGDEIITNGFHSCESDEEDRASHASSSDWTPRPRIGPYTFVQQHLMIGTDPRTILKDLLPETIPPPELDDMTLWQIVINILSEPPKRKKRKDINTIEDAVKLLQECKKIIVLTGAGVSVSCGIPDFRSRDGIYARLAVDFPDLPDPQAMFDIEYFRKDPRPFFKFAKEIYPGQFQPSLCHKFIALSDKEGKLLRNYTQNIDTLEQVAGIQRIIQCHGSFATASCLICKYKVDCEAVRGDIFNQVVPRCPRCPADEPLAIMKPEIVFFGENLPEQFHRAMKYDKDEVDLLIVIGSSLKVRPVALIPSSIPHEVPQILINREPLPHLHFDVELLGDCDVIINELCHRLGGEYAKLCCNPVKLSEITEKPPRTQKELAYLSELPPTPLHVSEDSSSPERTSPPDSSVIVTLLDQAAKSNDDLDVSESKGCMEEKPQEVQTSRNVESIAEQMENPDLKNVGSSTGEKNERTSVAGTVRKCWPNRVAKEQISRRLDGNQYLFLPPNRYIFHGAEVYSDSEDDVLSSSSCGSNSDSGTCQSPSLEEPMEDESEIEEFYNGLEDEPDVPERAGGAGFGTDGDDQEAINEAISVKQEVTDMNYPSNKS
Chain of rabbit Imidazoline 2 Central (I2C), CKB (gene 100009085) (P00567 whole entry, looked up): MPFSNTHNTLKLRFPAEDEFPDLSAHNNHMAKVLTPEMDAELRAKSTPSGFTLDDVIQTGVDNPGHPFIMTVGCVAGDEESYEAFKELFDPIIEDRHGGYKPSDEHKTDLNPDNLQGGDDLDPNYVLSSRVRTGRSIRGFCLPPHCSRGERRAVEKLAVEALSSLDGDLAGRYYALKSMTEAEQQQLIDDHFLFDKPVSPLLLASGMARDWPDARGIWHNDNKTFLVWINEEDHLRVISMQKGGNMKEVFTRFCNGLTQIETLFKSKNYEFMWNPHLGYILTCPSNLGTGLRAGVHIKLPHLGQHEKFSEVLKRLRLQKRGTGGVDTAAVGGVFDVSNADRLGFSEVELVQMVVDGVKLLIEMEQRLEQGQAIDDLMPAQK
Chain of human Sirtuin 3 (SIRT3), SIRT3 (gene 23410) (Q9NTG7 whole entry, looked up): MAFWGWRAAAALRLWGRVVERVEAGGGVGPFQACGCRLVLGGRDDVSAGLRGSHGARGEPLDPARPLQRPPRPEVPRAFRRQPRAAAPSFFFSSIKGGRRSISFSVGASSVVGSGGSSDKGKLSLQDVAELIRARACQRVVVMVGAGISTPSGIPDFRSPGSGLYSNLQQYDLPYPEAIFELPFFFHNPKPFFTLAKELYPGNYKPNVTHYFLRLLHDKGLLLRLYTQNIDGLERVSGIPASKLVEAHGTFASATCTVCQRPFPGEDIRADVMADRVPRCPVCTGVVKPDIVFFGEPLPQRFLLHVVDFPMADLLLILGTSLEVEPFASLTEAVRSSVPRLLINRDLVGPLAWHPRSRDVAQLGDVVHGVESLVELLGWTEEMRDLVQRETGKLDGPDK
Chain of Tyrosine-protein phosphatase non-receptor type 13 (Homo sapiens) (Q12923 whole entry, looked up): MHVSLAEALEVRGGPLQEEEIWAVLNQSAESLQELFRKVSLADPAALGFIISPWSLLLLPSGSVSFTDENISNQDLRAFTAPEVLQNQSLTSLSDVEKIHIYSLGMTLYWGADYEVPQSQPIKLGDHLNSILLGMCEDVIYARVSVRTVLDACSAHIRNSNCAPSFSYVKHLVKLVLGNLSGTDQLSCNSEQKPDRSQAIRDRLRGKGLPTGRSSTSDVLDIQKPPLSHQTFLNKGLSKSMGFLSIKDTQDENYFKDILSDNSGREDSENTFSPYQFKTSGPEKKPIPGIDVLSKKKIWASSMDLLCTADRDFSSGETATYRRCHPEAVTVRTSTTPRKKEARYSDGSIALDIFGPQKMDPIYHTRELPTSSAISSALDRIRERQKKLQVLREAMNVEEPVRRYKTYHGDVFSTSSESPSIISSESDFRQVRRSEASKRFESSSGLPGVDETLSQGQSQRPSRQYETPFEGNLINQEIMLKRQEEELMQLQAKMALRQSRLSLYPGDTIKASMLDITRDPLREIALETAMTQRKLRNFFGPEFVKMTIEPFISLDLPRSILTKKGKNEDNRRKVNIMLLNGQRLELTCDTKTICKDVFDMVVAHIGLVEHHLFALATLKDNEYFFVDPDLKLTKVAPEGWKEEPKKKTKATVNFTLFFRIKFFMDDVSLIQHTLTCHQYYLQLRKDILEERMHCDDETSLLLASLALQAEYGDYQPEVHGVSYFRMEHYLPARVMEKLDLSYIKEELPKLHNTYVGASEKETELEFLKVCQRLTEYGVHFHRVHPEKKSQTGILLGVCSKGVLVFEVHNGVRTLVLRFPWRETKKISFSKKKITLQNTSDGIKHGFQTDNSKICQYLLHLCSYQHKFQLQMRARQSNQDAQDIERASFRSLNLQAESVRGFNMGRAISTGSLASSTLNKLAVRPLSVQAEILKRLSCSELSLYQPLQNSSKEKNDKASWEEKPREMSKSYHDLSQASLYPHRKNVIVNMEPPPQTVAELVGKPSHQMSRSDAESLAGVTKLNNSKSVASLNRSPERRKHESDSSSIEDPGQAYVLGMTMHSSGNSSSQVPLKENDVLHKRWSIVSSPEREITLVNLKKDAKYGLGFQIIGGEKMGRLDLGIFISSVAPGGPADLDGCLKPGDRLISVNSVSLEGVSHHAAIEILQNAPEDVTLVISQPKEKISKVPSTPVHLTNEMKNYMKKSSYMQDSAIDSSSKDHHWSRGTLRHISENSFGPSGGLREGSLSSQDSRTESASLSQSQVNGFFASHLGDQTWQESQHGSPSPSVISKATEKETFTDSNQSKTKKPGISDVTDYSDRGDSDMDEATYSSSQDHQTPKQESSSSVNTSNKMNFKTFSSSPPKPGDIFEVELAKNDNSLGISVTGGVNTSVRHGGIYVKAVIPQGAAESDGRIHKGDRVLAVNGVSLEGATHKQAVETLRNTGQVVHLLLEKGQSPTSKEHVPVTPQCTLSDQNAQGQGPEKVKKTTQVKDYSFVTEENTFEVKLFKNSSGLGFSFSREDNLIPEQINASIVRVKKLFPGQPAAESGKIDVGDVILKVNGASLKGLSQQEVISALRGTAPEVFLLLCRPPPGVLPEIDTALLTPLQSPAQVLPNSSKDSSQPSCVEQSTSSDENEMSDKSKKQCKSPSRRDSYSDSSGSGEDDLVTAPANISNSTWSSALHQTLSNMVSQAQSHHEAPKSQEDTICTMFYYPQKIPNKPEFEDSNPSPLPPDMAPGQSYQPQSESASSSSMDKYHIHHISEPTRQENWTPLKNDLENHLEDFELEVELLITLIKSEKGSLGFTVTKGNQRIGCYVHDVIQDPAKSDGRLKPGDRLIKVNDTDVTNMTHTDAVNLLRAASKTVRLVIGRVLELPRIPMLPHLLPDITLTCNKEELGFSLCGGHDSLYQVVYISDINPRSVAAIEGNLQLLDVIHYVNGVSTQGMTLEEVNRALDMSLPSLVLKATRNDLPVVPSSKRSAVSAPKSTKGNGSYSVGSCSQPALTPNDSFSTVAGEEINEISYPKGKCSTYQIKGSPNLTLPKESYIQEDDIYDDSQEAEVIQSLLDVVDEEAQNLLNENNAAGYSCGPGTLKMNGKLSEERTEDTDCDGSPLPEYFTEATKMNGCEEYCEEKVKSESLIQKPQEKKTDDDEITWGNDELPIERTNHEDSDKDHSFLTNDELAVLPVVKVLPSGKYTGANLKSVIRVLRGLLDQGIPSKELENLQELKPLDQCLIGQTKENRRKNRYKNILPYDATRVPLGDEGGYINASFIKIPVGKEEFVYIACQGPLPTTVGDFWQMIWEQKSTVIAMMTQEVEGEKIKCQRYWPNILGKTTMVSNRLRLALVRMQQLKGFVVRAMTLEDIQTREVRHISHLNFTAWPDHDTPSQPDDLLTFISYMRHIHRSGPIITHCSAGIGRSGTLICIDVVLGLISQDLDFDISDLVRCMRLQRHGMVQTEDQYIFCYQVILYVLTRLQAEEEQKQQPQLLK
Chain of Serine/threonine-protein phosphatase PP1-alpha catalytic subunit (Homo sapiens) (P62136 whole entry, looked up): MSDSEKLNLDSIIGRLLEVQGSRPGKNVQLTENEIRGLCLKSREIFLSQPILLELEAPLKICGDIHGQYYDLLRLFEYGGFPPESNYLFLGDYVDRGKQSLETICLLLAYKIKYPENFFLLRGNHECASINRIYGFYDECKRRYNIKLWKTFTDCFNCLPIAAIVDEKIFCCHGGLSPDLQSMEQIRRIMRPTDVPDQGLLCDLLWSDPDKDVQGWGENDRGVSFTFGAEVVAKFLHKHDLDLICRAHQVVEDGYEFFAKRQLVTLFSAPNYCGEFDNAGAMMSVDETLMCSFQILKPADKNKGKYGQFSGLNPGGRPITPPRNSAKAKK

Regarding `CC(C)(c1cc(Br)c(O)c(Br)c1)c1cc(Br)c(O)c(Br)c1`, the compound was called inactive in experiment [1].
With `c1ccc(C[n+]2cccc3ccccc32)cc1`, the result in [2] and in experiment [3] was inactive. Also, the AC50 in experiment [4] is 11.9 µM (active).
Consider `O=c1c(-c2ccc(O)cc2)coc2cc(O)cc(O)c12`, for which, in experiment [5], the compound was called inactive.
Take `Cc1c2ccccc2c(C)c2c1ccc1ccccc12`: the call in experiment [6] was inactive.
Turning to `O=C(Nc1ccc(Cl)cc1)Nc1ccc(Cl)c(Cl)c1`, in [7], the outcome was inactive.
With `Cc1cccc2ccccc12`, in experiment [8], the call was inactive.
Consider `CC(C)(O)c1ccc(CNC(=O)c2cccnc2Oc2ccc3nonc3c2)cc1`, for which the compound was called inactive in experiment [9].
Regarding `CCN(CC)C(=O)c1cc(S(=O)(=O)Cc2ccccc2)c(N2CCC(c3ccccc3)CC2)cc1N(CC)CCN(C)C`, the outcome in experiment [10] and in experiment [11] was inactive. Besides, the AC50 in [7] was 4.57 µM (active).
On to `O=C1O[C@H]([C@@H](O)CO)C(O)=C1O`, for which the result in experiment [12] and in [7] was inactive.
Turning to `COc1ccc2cc(S(=O)(=O)N[C@H](CC(=O)N[C@H](Cc3ccc(CN4[C@H](C)CCC[C@@H]4C)cc3)C(=O)N(C)C(C)C)c3ccc4c(c3)OCO4)ccc2c1`, the result in experiment [5] was inactive.
As for `CCCCCCCCN(C)CCCCCCCC`, the outcome in experiment [12], in experiment [9] and in experiment [13] was inactive.
For `CCCC(=O)OCCC(C)C`, the call in experiment [4] was inactive.
Consider `CCN(Cc1cccc(S(=O)(=O)O)c1)c1ccc(C(=C2C=CC(=[N+](CC)Cc3cccc(S(=O)(=O)O)c3)C=C2)c2ccccc2S(=O)(=O)[O-])cc1`, for which the AC50 is 5.82 µM (active) in experiment [6] and 11.9 µM (active) in experiment [14].
As for `OCCO`, the compound was classed as inactive in experiment [1].
Regarding `O=C(O)Cn1c(=O)n(Cc2ccc(Br)cc2F)c(=O)c2ccc(Cl)cc21`, in experiment [13], the result was inactive.
For the compound `O=C(O)Cc1cc(I)c(Oc2ccc(O)c(I)c2)c(I)c1`, in experiment [15], the AC50 was 2.58 µM (active).
Take `O=C1c2ccccc2C(=O)N1CCc1noc(-c2ccc(CN3CCCCCC3)s2)n1`: the compound was classed as inactive in experiment [16], in [13] and in [7]. The AC50 in [4] is 7.93 µM (active).
For `COc1cccc([C@H](O)C2CCN(CCc3ccc(F)cc3)CC2)c1OC`, the AC50 in [4] is 12.7 µM (active).
Consider `CC(=O)N1CCN(c2ccc(OC[C@H]3CO[C@](Cn4ccnc4)(c4ccc(Cl)cc4Cl)O3)cc2)CC1`, for which the AC50 in [13] is 6.46 µM (active). The compound was classed as inactive in experiment [5].
For the compound `CCCCCCCCCCCC[N+](C)(C)C`, the AC50 in experiment [4] is 2.13 µM (active).
`CCCCOC(=O)CC(CC(=O)OCCCC)(OC(C)=O)C(=O)OCCCC`: the compound was classed as inactive in experiment [10].
On to `CC(C)(C)c1csc(-c2cc3cc(OCc4ccccc4CC(=O)O)ccc3o2)n1`, for which the outcome in experiment [2], in [16] and in [13] was inactive.
